Test results taken from PubChem BioAssay (EPA / NIEHS).
Records with an inconclusive call do not appear. The source made the active and inactive calls. How the source made its calls, unless noted: active means hit-call score of the fitted dose curve at least 0.9, where 1 is the maximum; inconclusive means response in the unintended direction; inactive means score below 0.9.

Assays:
[1] = TOX21_p53_BLA_p2_viability: Viability Assessment in the Tox21 HCT-116 p53 Agonism Beta-lactamase Assay, Phase 2 (AID 2283591);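 further: compound exposure lasted 16 h at 37 °C; actives lower the ATP signal meaning cytotoxicity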
Outline: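 Cytotoxicity readout: CellTiter-Glo ATP luminescence, 30 min at room temperature, after the beta-lactamase read. Cells were HCT116 exposed 16 h at 37C to compounds pin-transferred at 217-fold dilution from DMSO stocks.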

[2] = target: Cellular tumor antigen p53 (Homo sapiens) (UniProt P04637); experiment: TOX21_p53_BLA_p2_ratio: Tox21 HCT-116 p53 Agonism Beta-lactamase Assay, Ratio, Phase 2 (AID 2283592)
Cellular tumor antigen p53 (Homo sapiens), sequence (P04637 whole entry, looked up): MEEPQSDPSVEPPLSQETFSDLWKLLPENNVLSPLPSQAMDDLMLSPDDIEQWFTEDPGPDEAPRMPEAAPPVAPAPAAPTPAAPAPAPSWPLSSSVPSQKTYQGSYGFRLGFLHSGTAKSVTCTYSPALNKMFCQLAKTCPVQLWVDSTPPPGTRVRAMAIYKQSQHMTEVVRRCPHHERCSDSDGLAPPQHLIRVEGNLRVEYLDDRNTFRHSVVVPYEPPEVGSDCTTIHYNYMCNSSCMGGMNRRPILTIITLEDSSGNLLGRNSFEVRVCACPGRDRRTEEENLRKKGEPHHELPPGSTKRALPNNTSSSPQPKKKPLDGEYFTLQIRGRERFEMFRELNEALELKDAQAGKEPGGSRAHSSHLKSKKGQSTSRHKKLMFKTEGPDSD
Outline: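 Ratio endpoint: beta-lactamase cleavage of CCF4-AM, blue (460 nm) over green (530 nm). HCT116 reporter line; 16 h treatment, 37C; substrate 2 h RT.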

[3] = target: Cellular tumor antigen p53 (Homo sapiens) (UniProt P04637); experiment: TOX21_p53_BLA_p3_ratio: Tox21 HCT-116 p53 Agonism Beta-lactamase Assay, Ratio, Phase 3 (AID 2283596)
Outline: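 Cells were seeded at 4000/well, rested 5 h at 37C, then dosed with DMSO compound solutions (217-fold dilution) for 16 h. CCF4-AM substrate was loaded for 2 h at room temperature, and the 460/530 nm emission ratio was fitted for gain of signal versus DMSO.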

[4] = target: Cellular tumor antigen p53 (Homo sapiens) (UniProt P04637); experiment: TOX21_p53_BLA_p5_ratio: Tox21 HCT-116 p53 Agonism Beta-lactamase Assay, Ratio, Phase 5 (AID 2283599)
Outline: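 Beta-lactamase reporter ratio (blue 460 nm over green 530 nm, 405 nm excitation) after 2 h CCF4-AM loading, in HCT-116 cells exposed 16 h at 37 C to compounds pinned at 217-fold dilution. Increases relative to DMSO baseline scored.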

[5] = target: Cellular tumor antigen p53 (Homo sapiens) (UniProt P04637); experiment: TOX21_p53_BLA_p4_ratio: Tox21 HCT-116 p53 Agonism Beta-lactamase Assay, Ratio, Phase 4 (AID 2283601)
Outline: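 Signal is the blue/green (460nm/530nm) ratio of cleaved versus uncleaved CCF4-AM substrate, read after 2 h substrate loading. Cells were HCT116 carrying the p53-responsive beta-lactamase reporter, dosed 16 h at 37C, 5% CO2; CellTiter-Glo measured in parallel.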

[6] = TOX21_PR_BLA_Followup_Agonist_viability: Viability Assessment in the Tox21 HEK293 Progesterone Receptor (PR) Agonism Beta-lactamase Follow-Up Assay (AID 2283935);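 further: signal loss means lower viability so actives are cytotoxic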
Outline: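 Cells were plated in medium with 2% charcoal-stripped FBS and rested 6 hr. Compounds in DMSO were then added for 16 hr at 37C, followed by the FRET substrate step and CellTiter-Glo luminescence after 30 min.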

[7] = TOX21_PR_BLA_Followup_Antagonist_viability: Viability Assessment in the Tox21 HEK293 Progesterone Receptor (PR) Antagonism Beta-lactamase Follow-Up Assay (AID 2283936);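 further: cells exposed to compound with R5020 agonist for 16 h; hits lower the luminescence signal meaning cytotoxicity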
Outline: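 PR-UAS-bla HEK293T cells in medium with 2% charcoal-stripped FBS were treated with compounds plus R5020 for 16 hr at 37C. After the beta-lactamase read, CellTiter-Glo was added to the same wells and luminescence read after 30 min at room temperature.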

[8] = target: PGR (gene 5241) (UniProt P06401); experiment: TOX21_PR_LUC_Followup_Agonist: Tox21 HEK293 Progesterone Receptor (PR) Agonism Luciferase Follow-Up Assay (AID 2283937; active means hit-call score of the fitted dose curve at least 0.9, where 1 is the maximum; inactive means score below 0.9)
PGR (gene 5241), sequence (P06401 whole entry, looked up): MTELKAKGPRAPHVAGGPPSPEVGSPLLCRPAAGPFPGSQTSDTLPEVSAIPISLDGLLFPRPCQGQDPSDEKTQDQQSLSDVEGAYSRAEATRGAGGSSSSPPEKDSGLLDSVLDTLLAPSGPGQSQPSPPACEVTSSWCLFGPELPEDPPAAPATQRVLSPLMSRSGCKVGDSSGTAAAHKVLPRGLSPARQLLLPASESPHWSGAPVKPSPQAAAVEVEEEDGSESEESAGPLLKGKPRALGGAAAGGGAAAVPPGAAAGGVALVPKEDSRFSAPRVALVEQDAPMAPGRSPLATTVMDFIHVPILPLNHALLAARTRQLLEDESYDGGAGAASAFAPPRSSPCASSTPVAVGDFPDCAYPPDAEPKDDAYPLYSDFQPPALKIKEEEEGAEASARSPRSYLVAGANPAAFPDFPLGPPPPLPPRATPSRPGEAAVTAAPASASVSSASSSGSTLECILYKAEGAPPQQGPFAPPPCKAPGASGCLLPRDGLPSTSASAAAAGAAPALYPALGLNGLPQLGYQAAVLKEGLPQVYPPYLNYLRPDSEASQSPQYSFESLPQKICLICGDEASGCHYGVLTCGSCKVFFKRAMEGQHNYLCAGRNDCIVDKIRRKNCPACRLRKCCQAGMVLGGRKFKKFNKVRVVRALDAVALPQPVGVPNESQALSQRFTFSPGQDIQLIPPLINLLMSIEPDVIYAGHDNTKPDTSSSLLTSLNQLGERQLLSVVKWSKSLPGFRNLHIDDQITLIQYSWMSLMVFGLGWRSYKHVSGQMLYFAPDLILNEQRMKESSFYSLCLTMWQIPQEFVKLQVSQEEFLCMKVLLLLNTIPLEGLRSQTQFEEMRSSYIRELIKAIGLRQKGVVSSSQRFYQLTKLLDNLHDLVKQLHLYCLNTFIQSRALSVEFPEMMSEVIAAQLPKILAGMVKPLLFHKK
Outline: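 Seed HEK293-PR-A-luc cells, wait 5 h, add compounds in DMSO, incubate 16 h at 37C, add ONE-Glo, read luminescence after 30 min. Activity is increase over DMSO controls; run with a viability counter-screen.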

[9] = target: PGR (gene 5241) (UniProt P06401); experiment: TOX21_PR_LUC_Followup_Antagonist: Tox21 HEK293 Progesterone Receptor (PR) Antagonism Luciferase Follow-Up Assay (AID 2283938);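 further: curve fitted upward as signal gain over DMSO baseline despite antagonist label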
Outline: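 HEK293-PR-A-luc cells were precultured 5 days in medium with 10% charcoal-stripped FBS, seeded 3,000/well, then exposed to compounds in DMSO for 16 h at 37C. Luciferase was read by ONE-Glo luminescence after 30 min at room temperature.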

[10] = TOX21_PR_LUC_Followup_Antagonist_viability: Viability Assessment in the Tox21 HEK293 Progesterone Receptor (PR) Antagonism Luciferase Follow-Up Assay (AID 2283940)
Outline: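 HEK293-PR-A-luc, 3,000 cells/well; 5 h at 37C/0% CO2; compound pin transfer; 16 h incubation; CellTiter-Glo ATP luminescence, signal loss = cytotoxicity.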

[11] = TOX21_PR_LUC_Followup_Agonist_viability: Viability Assessment in the Tox21 HEK293 Progesterone Receptor (PR) Agonism Luciferase Follow-Up Assay (AID 2283941);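 further: loss of signal means cytotoxicity so actives lower viability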
Outline: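 Multiplexed viability endpoint of the PR agonist luciferase follow-up: HEK293-PR-A-luc cells treated 16 h at 37C, with viability scored as decrease in CellTiter-Glo ATP signal.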

[12] = TOX21_p53_BLA_p5_viability: Viability Assessment in the Tox21 HCT-116 p53 Agonism Beta-lactamase Assay, Phase 5 (AID 2283600)
Outline: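 Luciferase-coupled ATP quantitation of cells treated for 16 h (37C, 5% CO2) with test chemicals delivered in DMSO via a 217-fold dilution; 4000 cells/well; reagent incubated 30 min at room temperature before luminescence reading.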

[13] = TOX21_p53_BLA_p4_viability: Viability Assessment in the Tox21 HCT-116 p53 Agonism Beta-lactamase Assay, Phase 4 (AID 2283597);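 further: hits lower the luminescence signal meaning cytotoxicity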
Outline: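 Cytotoxicity was inferred from loss of CellTiter-Glo luminescence. HCT116 cells had been dosed with compounds after 5 h plating, incubated 16 h at 37C and 5% CO2, and exposed to the CCF4-AM substrate for 2 h.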

Measured: AC50

CCn1c2ccccc2c2cc([N+](=O)[O-])ccc21
inactive: [1] | [2] | [3] | [4] | [5] | [6] | [7] | [8] | [10] | [11]
active: [9] 8.06 µM

CCC(C)O (centres undefined)
inactive: [1] | [2] | [3] | [12]

Nc1ncnc(Nc2ccccc2)n1
inactive: [1] | [2] | [3] | [5]

Oc1ccc(O)c2c(O)cccc12
inactive: [1] | [2] | [3] | [12] | [5]

NC(CS)C(=O)O (centres undefined)
inactive: [1] | [2] | [3] | [5]

Oc1cc(O)c(Cl)cc1Cl
inactive: [1] | [3] | [4] | [5]
active: [2] 64.5 µM

Cc1cc(C)c(NC(=O)C[C@H](CC(=O)O)c2cccc3ccccc23)c(C(=O)N2CCC3(CCCC3)CC2)c1
inactive: [1] | [2] | [3] | [5]

CC[C@@H](C)[C@@H](N)C(=O)O
inactive: [1] | [2] | [13] | [4]

Cc1cn([C@H]2C[C@H](F)[C@@H](CO)O2)c(=O)[nH]c1=O
inactive: [1] | [2] | [3] | [12] | [5]

Cc1cc(C)cc(OCC2CNC(=O)O2)c1 (centres undefined)
inactive: [1] | [2] | [3] | [5]

CO/N=C(\C(=O)N[C@@H]1C(=O)N2C(C(=O)[O-])=C(C[n+]3cccc4c3CCC4)CS[C@H]12)c1csc(N)n1
inactive: [1] | [2] | [3] | [12] | [5]

C=C1c2c(Cl)ccc(O)c2C(O)=C2C(=O)[C@]3(O)C(O)=C(C(N)=O)C(=O)[C@@H](N(C)C)[C@@H]3[C@@H](O)[C@H]12
inactive: [1] | [2] | [13] | [12]

O=C1N(c2ccccc2)c2ccccc2C1(Cc1ccncc1)Cc1ccncc1
inactive: [1] | [2] | [13] | [4] | [5]

CN1CCC(CN2c3ccccc3Sc3ccccc32)C1 (centres undefined)
inactive: [1] | [2] | [13] | [4]

CCOC(=O)[C@H](CCc1ccccc1)N[C@H]1CCCN2CCC[C@@H](C(=O)O)N2C1=O
inactive: [1] | [2] | [13] | [4] | [5]

CN1CCN(CCCN2c3ccccc3Sc3ccc(S(=O)(=O)N(C)C)cc32)CC1
inactive: [1] | [2] | [13] | [4] | [12] | [5]

COc1cc(-c2ccc(N=C=O)c(OC)c2)ccc1N=C=O
inactive: [1] | [2] | [13] | [4] | [5]

c1ccc(CCNc2nc(-c3ccccc3)cs2)cc1
inactive: [1] | [2] | [13] | [4] | [12]

CCCCCN(CCCCC)C(=O)C(CCC(=O)O)NC(=O)c1ccc(Cl)c(Cl)c1 (centres undefined)
inactive: [1] | [2] | [13] | [4] | [12] | [5]

CC(=O)c1cc(C)oc1C
inactive: [1] | [2] | [13] | [4] | [12] | [5]

CCC(=O)Nc1cccc(N)c1
inactive: [1] | [2] | [13] | [12]

CC(=O)Oc1cccc(C(=O)O)c1OC(C)=O
inactive: [1] | [2] | [13] | [4]

O=S(=O)(Cl)c1c(Cl)cccc1Cl
inactive: [1] | [2] | [13] | [4] | [12] | [5]

Cc1cc(Cl)c(C)cc1Cl
inactive: [1] | [2] | [13] | [4] | [5]

CCc1cn([C@H]2C[C@H](O)[C@@H](CO)O2)c(=O)[nH]c1=O
inactive: [1] | [2] | [13] | [4] | [12] | [5]

CC1(C)[C@@H]2CC[C@]3(C2)[C@@H]1C(=O)CCC3(C)C
inactive: [1] | [2] | [13] | [12] | [5]

CCCCCCCC/C=C\CCCCCCCCN
inactive: [1] | [2] | [13] | [4]

CN1CCCN=C1COC(=O)C(O)(c1ccccc1)C1CCCCC1 (centres undefined)
inactive: [1] | [2] | [13] | [4] | [5]

C=CC(=O)OCCCCCCCC
inactive: [1] | [2] | [13] | [12]

CC1c2ccccc2CN1NC(=O)c1ccc(Cl)c(S(N)(=O)=O)c1 (centres undefined)
inactive: [1] | [2] | [13] | [4] | [5]

O=C=Nc1ccc(Cl)c(Cl)c1
inactive: [1] | [2] | [13] | [4] | [12] | [5]

CO/N=C(/C(=O)N[C@@H]1C(=O)N2C(C(=O)OCOC(=O)C(C)(C)C)=C(C)CS[C@H]12)c1csc(N)n1
inactive: [1] | [2] | [13] | [12]
